We go through seven molecules from PubChem BioAssay.

SMILES strings stand for the structures. For some of these results: Measured potencies and affinities stand elsewhere. Active and inactive are the calls of the source.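 The calls were made as follows, unless noted: active = signal rise over 3 SD above mean of control wells given weak agonist, in both repeats and first screen; inactive = the rest.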

Test [1] relates to TRPC4 beta (transient receptor potential cation channel C4), mouse. The experiment in a line: activators of mouse TRPC4 channel, confirmation, cell-based, Fluo4 calcium, HEK293 TRPC4beta/mu-opioid, duplicates, 10 µM (AID 2426;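 active = fluorescence ratio normalized to control raised more than 50% in primary screen plus both repeat runs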). To be noted: Fluo4 calcium fluorescence, at 10 µM; hits give high values.
Test [2] concerns transient receptor potential cation channel C4 beta (TRPC4), mouse. The experiment in a line: activators of mouse TRPC4 channel, confirmation, cell-based, second round, Fluo4, HEK293 TRPC4beta/mu-opioid, 1 µM (AID 2461;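 active = primary screen active and over 50% activation in each of two duplicate runs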). The conditions noted are these: Fluo4 calcium fluorescence, at 1 µM; hits give high values.
Test [3] has as its system TRPC4 (transient receptor potential cation channel C4 beta), mouse. Put plainly: positive allosteric modulators of mouse TRPC4, confirmation, cell-based, second round, Fluo-4, HEK293 TRPC4beta/mu-opioid, 1 µM (AID 2554;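 active = primary screen hit whose fluorescence ratio, in both repeats, exceeds the weak agonist control mean by 3 SD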). The conditions noted are these: DAMGO EC20, Fluo-4 calcium flux, at 1 µM; hits give high values.
The subject of test [4] is TRPC4 beta (transient receptor potential cation channel C4), mouse. Put plainly: positive allosteric modulators of mouse TRPC4, confirmation, cell-based, Fluo-4, HEK293 TRPC4beta/mu-opioid (AID 2555;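 active = primary screen hit whose calcium fluorescence ratio, in both repeats, exceeds the weak agonist control mean by 3 SD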). To be noted: DAMGO EC20, Fluo-4 calcium flux, at 10 µM; hits give high values. In general terms: Calcium assays in cells follow changes in intracellular calcium, usually with a dye or a luminescent sensor.

The target in test [5] is Short transient receptor potential channel 4 (Mus musculus) (UniProt Q9QUQ5). Put plainly: inhibitors of mouse TRPC4 channel, confirmation, cell-based, Fluo4, HEK293 TRPC4beta/mu-opioid (AID 2636;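 active = calcium signal cut by more than 3 SD below the full-agonist control yet still positive, in both repeats and the earlier primary screen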). To be noted: DAMGO, Fluo4 calcium flux, at 10 µM; hits give high values.
The target is the same in test [6]. The experiment in a line: inhibitors of mouse TRPC4 channel, confirmation, cell-based, second round, Fluo4, HEK293 TRPC4beta/mu-opioid, 1 µM (AID 2637;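 active = calcium signal ratio cut to more than 3 SD under the fully stimulated control mean yet still positive, in both repeats and the primary screen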;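 as to inhibition: percent of integrated ratio relative to wells lacking test compound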). The conditions noted are these: Fluo4 calcium flux, DAMGO, at 1 µM; hits give high values.
For test [7] the target is unchanged. The experiment in a line: mouse TRPC4 channel activators, dose response, cell-based, HEK293 TRPC4/mu-opioid, Fluo-4 calcium (AID 434937;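 active = primary screen activator hit with a dose response curve and TRPC4 channel activation at any tested dose; inactive = no activation, no dose response, or not a primary hit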).
Test [8] has the same target. The experiment in a line: mouse TRPC4 channel inhibitors, dose response, cell-based, HEK293 TRPC4/mu-opioid, Fluo-4 calcium (AID 434942;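 active = primary screen inhibitor hit that blocks the TRPC4 channel at some tested dose, yielding a dose curve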).
Test [9] addresses Short transient receptor potential channel 6 (Mus musculus) (UniProt Q61143). Put plainly: inhibition of mouse TRPC6 channel, confirmation, selectivity assay for TRPC4 inhibitor project, cell-based, HEK293, membrane potential dye, duplicate (AID 434948;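 active = active in primary screen and both duplicates, each dropping signal beyond three positive-control SD with fluorescence still positive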). The conditions noted are these: HEK293 TRPC6, membrane potential dye fluorescence, at 10 µM, stimulated with maximal-effect acetylcholine; hits give high values.

Test [10] shares this target. The experiment in a line: activation of mouse TRPC6 channel, confirmation, selectivity assay for TRPC4 activator project, cell-based, HEK293, membrane potential dye, duplicate (AID 434950;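 active = membrane potential signal rise above negative control mean plus 3 SD in both duplicates, also active in the earlier TRPC4 screen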). The conditions noted are these: HEK293 TRPC6, membrane potential fluorescence, at 10 µM; hits give high values.
The target is the same in test [11]. Put plainly: TRPC6 potentiation by TRPC4 potentiator hits, confirmation, selectivity assay for TRPC4 potentiator project, HEK293 cells, membrane potential dye, duplicate (AID 434952;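 active = compound raising the membrane signal above positive-control mean plus 3 SD in both repeats, and a primary screen hit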). The conditions noted are these: HEK293 TRPC6, membrane potential dye fluorescence, at 10 µM, maximal acetylcholine added after compound; hits give high values.
In test [12] the target is Short transient receptor potential channel 4 (Mus musculus) (UniProt Q9QUQ5). Put plainly: calcium flux activators in TRPC4/5HT1a cells, counter-screen for TRPC4 activator project, cell-based, second counter screen, HEK293 TRPC4/5HT1a, Fluo-4 (AID 434977;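 active = calcium signal rise above buffer-control mean plus 5 SD in both duplicates, and also a hit in the primary screen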). The conditions noted are these: Fluo-4 calcium flux, at 10 µM; hits give high values.
The nature of test [13]: calcium flux inhibitors in TRPC4/5HT1a cells, confirmation, counter-screen for TRPC4 inhibitor project, cell-based, second counter screen, HEK293 TRPC4/5HT1a, Fluo-4 (AID 434978;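 active = primary screen active whose calcium signal fell more than 3 SD beyond the full-serotonin control mean in both duplicate plates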;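 as to outcome: serotonin given first at submaximal then at maximal dose after compound preincubation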). The conditions noted are these: Fluo-4 calcium flux, at 10 µM, serotonin added to trigger calcium flux; hits give high values.
In test [14] the test system is TRPC4 (mouse), co-expressed with 5HT1a in HEK293. Put plainly: calcium flux potentiators in TRPC4/5HT1a cells, confirmation, counter-screen for TRPC4 potentiator project, cell-based, second counter screen, HEK293 TRPC4/5HT1a, Fluo-4 (AID 434979). To be noted: Fluo-4 calcium flux, at 10 µM, serotonin added at its EC20 dose; hits give high values.
Test [15] in a line: calcium flux activation in mu-opioid HEK293 cells, confirmation, counter-screen for TRPC4 activator project, cell-based, HEK293 mu-opioid receptor line (AID 449723;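 active = hit in primary screen, with calcium signal over 5 SD above buffer well mean in both duplicates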;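 also: counter screen cells carry the mu-opioid receptor alone and lack TRPC4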). To be noted: Fluo-4 calcium fluorescence, at 10 µM; hits give high values.
Test [16] in a line: calcium flux enhancement in mu-opioid HEK293 cells, confirmation, counter-screen for TRPC4 allosteric potentiator project, cell-based, HEK293 mu-opioid receptor line (AID 449724;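 active = calcium signal rise more than 3 SD above the low-dose agonist control mean, in both duplicate plates and the primary screen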). To be noted: Fluo-4 calcium flux, at 10 µM, compound added before EC20 DAMGO stimulus; hits give high values.
The target in test [17] is Short transient receptor potential channel 4 (Mus musculus) (UniProt Q9QUQ5). Put plainly: TRPC4 positive allosteric modulators, dose response, cell-based, HEK293 TRPC4/mu-opioid, Fluo-4 calcium, EC20 DAMGO (AID 434941;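 active = earlier screen potentiator hit that boosts the TRPC4 ion channel at some dose, with a dose response; inactive = no potentiation, no dose response, or not a prior hit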;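 also: calcium entry triggered by an EC20 dose of DAMGO at the co-expressed mu-opioid receptor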).
The nature of test [18]: thallium flux activation in parental CHO cells, counter-screen for KCNQ1 potentiator project (AID 493006;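 active = duplicate-averaged activation above buffer control mean plus 5 SD of those controls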;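 also: fluorescence ratio of max minus min over baseline after K+ and Tl+ depolarization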). To be noted: parental CHO-K1 cells, FluxOR thallium flux, at 10 µM; hits give high values. (In general: Counterscreens check selectivity or assay interference.)
Test [19] concerns the target Potassium voltage-gated channel subfamily KQT member 1 (Homo sapiens) (UniProt P51787). The experiment in a line: KCNQ1 potassium channel potentiators, confirmation, FluxOR thallium flux, CHO cells, duplicates (AID 493007;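 active = potentiation averaged over duplicate wells exceeding buffer-only control mean by more than 3 SD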;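 also: 0% = buffer-only wells and 100% = R-L3 activator control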). The conditions noted are these: KCNQ1 cell line, FluxOR thallium flux fluorescence, at 10 µM; hits give high values, % of reference activator effect, buffer zero.

Test [20] concerns the target Potassium voltage-gated channel subfamily KQT member 2 (Rattus norvegicus) (UniProt O88943). The experiment in a line: rat KCNQ2 channel potentiation, selectivity assay for KCNQ1 potentiator project, KCNQ2-CHO-K1 cells (AID 493009;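 active = mean duplicate potentiation above the buffer control mean plus 5 SD of buffer wells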;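 also: assay conditions were tuned for KCNQ1 rather than KCNQ2 modulators; signal is max minus min fluorescence divided by baseline after thallium stimulus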). The conditions noted are these: FluxOR thallium flux fluorescence, at 10 µM; hits give high values, scaled: buffer 0, activator control 100.

Broadly, the inhibition is the relative decrease from the control value, in per cent.

Sequence of Short transient receptor potential channel 4 (Mus musculus) (Q9QUQ5 whole entry, looked up): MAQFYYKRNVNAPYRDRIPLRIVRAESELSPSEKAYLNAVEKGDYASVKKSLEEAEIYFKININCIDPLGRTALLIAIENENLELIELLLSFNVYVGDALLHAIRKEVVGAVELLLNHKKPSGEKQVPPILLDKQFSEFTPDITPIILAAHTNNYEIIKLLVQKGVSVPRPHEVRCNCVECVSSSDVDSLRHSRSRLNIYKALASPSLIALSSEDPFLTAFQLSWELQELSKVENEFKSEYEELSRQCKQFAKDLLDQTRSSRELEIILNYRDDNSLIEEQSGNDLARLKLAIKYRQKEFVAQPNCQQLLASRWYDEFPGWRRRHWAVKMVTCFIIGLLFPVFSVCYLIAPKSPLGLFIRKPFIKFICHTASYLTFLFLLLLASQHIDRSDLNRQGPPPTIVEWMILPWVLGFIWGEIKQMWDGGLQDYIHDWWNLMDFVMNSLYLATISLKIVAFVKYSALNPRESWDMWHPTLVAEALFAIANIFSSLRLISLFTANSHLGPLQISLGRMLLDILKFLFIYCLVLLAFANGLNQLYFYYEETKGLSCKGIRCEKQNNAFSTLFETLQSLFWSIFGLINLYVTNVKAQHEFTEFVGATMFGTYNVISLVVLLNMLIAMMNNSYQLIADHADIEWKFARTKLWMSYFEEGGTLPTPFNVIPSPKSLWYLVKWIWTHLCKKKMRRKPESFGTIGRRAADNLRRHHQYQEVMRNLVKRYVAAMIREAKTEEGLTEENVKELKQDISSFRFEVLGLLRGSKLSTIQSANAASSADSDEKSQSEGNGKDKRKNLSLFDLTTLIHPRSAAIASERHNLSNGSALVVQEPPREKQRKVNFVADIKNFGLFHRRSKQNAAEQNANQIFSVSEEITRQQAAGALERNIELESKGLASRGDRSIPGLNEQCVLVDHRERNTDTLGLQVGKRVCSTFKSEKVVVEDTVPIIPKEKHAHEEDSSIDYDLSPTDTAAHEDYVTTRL
Sequence of Short transient receptor potential channel 6 (Mus musculus) (Q61143 whole entry, looked up): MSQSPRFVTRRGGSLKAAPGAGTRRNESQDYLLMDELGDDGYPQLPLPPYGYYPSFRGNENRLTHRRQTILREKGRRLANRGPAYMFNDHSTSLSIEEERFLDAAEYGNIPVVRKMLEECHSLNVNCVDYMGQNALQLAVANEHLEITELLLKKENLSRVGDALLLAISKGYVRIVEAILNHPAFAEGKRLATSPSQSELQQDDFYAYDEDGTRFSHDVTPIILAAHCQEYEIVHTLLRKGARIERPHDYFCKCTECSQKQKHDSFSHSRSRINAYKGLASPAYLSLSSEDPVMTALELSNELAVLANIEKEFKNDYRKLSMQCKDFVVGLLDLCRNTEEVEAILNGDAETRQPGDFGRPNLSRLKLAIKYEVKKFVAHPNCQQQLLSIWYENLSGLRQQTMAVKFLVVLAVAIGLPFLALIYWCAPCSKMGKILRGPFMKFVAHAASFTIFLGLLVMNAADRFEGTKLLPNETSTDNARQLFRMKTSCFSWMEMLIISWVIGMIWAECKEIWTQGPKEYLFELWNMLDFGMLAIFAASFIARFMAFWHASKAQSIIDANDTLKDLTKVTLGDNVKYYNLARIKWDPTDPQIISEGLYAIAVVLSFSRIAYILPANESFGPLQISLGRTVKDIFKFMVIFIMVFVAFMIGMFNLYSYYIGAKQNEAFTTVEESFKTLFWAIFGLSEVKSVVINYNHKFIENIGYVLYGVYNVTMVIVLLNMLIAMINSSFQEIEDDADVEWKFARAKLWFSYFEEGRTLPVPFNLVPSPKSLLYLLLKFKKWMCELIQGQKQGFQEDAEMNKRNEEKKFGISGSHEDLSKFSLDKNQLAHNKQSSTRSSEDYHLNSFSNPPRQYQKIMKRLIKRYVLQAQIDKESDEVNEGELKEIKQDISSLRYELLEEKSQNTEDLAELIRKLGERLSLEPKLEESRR
Sequence of Potassium voltage-gated channel subfamily KQT member 2 (Rattus norvegicus) (O88943 whole entry, looked up): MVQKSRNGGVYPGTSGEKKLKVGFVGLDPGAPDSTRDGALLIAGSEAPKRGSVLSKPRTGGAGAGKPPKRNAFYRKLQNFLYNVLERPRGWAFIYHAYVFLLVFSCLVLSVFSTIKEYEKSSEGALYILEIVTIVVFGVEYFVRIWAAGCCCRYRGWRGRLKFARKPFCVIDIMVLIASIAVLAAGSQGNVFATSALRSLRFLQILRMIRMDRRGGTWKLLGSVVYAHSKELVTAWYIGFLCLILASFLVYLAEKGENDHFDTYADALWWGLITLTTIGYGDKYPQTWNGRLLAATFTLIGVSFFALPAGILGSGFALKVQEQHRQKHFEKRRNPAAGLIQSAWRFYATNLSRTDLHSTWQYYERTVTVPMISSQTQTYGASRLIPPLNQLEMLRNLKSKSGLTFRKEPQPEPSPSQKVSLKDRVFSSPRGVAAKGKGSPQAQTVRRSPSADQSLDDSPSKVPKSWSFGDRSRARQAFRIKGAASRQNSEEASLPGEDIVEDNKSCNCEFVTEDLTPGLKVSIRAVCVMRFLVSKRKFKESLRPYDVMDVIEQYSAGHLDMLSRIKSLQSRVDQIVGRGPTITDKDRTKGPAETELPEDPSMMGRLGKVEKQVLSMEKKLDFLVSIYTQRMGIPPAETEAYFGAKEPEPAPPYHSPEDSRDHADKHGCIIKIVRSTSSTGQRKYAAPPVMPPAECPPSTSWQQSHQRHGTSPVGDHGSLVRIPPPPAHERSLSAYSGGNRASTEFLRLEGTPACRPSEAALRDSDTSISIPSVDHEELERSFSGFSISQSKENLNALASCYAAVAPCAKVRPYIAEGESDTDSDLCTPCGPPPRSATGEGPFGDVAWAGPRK
Sequence of Potassium voltage-gated channel subfamily KQT member 1 (Homo sapiens) (P51787 whole entry, looked up): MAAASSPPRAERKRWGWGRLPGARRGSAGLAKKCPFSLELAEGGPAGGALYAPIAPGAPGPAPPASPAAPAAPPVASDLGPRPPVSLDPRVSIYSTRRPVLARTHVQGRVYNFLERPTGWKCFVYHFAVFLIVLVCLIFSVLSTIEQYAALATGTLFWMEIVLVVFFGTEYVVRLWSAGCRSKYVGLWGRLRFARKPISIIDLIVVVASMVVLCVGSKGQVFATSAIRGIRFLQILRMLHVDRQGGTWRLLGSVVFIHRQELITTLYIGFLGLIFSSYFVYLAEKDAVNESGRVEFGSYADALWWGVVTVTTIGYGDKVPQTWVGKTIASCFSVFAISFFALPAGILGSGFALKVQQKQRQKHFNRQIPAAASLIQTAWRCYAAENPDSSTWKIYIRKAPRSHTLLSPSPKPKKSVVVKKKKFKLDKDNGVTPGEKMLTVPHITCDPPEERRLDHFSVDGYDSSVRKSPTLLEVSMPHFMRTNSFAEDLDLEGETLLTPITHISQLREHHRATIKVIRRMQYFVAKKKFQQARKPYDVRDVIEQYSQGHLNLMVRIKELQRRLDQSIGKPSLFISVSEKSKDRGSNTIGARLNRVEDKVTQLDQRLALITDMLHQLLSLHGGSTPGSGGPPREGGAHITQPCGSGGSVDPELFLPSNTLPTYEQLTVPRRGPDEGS

For `Cc1ccc(/C=N/NC(=O)NC2CCCCC2)o1`, the outcome in test [1], in [2], in test [5], in test [6], in test [7] and in test [8] was inactive. For the same molecule, the outcome in test [9], in test [10], in [11], in test [12], in test [13] and in test [15] was inactive. For the same molecule, in test [16], the outcome was inactive. Moreover, the potentiation in [3] was 10% (active); in test [4], 54% (active); in test [14], 69.9% (active).
Take `O=Cc1cc(N=Nc2ccccc2Cl)ccc1O`: the outcome in test [1], in [2], in test [3], in test [4], in test [6] and in test [7] was inactive. Further, the outcome in test [17], in test [9], in test [10], in [11], in [12] and in test [14] was inactive. The result in test [15] and in test [16] was inactive. Also, the inhibition in test [5] is 91% (active); in [13] it was 30.2% (active). Besides, the activation in [18] is 237% (active). The potentiation in test [19] was 81% (active); in test [20], 248% (active).
In the case of `CNc1nc(N2CCc3ccccc32)ncc1F`, the outcome in test [1], in test [2], in test [5], in [6], in test [7] and in test [8] was inactive. For the same molecule, the result in test [9], in [10], in test [11], in test [12], in [13] and in test [15] was inactive. Also, the outcome in test [16] was inactive. For the same molecule, the potentiation is 27% (active) in test [3], 75% (active) in test [4] and 103% (active) in test [14].
Turning to `c1ccc(CN2CCN(Cc3c[nH]c4ccccc34)CC2)cc1`, the outcome in [1], in test [2], in test [3], in [4], in test [6] and in test [7] was inactive. Besides, the result in test [17], in test [9], in test [10], in test [11], in test [12] and in [14] was inactive. In addition, the outcome in test [15] and in test [16] was inactive. The inhibition in test [5] was 88% (active); in [13], 31.6% (active).
Consider `COc1ccc(N/C(C)=C2/C(=O)C(=O)N(CCO)C2c2ccc([N+](=O)[O-])cc2)cc1` (stereo not given), for which the result in test [1], in test [2], in test [5], in test [6], in test [7] and in test [8] was inactive. In addition, the call in test [9], in test [10], in [11], in [12], in [13] and in test [15] was inactive. The result in [16] was inactive. Besides, the potentiation in [3] was 189% (active); in test [4], 150% (active); in [14] it was 129% (active).
With `CCCN1C2=NCCN2c2cc(C)c(C)cc21`, the result in test [1], in test [2], in test [3], in test [4], in [7] and in [17] was inactive. Further, the molecule was called inactive in [10], in test [11], in [12], in test [14], in [15] and in test [16]. The inhibition was 91% (active) in test [5], 48% (active) in [6], 40.5% (active) in test [9] and 25.6% (active) in test [13].
For the molecule `O=C(CCN1CCN(Cc2ccccc2)CC1)Nc1ccc(OCc2ccccc2)cc1`, the result in test [1], in test [2], in test [3], in test [5], in [6] and in [7] was inactive. Besides, the outcome in [8], in test [9], in test [10], in test [11], in test [12] and in test [13] was inactive. Besides, the outcome in [15] and in test [16] was inactive. The results for the potentiation in test [4] and in test [14] were 12% (active) and 25.1% (active), respectively.
